Compound activity as filed in PubChem.
Sampled rows, rich in hits. Any-hit rate of the full collection: about 0.95%.
Sa RN4220 lethal: kills Staphylococcus aureus RN4220; S. aureus RN4220 growth, OD600, 16 h; inhibition, % (concentration not given with the values); 330,000 tested, 0.33% active; in the data active means inhibition above about 85%;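 further: plate controls were untreated cells for no effect and reference antibiotic for full effect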
ugtP null kill: compounds lethal to S. aureus RN4220 ugtP deletion mutant; OD600 growth, 16 h; 330,000 tested, 0.54% active; growth inhibition, % (concentration not given with the values); in the data active means growth inhibition above about 68%;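 further: plate controls were untreated wells for no effect and antibiotic for full effect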
BJeLR lethal: kills HRASV12-expressing BJeLR cells. BJeLR (HRASV12) viability, CellTiter-Glo ATP luminescence, 48 h. inhibition, % (test concentration not listed). 300,000 tested, 0.17% active. AID 1554; in the data active means inhibition above about 50%
PrPC surface inh: inhibitors of human cell surface prion protein PrPC. TR-FRET read-out. AID 720596. 370,000 tested, 0.43% active. inhibition, % at 13.8 µM. P04156; in the data active means inhibition above about 24%; further: 0% = median of the test wells and 100% = reference compound wells
* = called active by the depositor; nt = not tested or not shown; ! = not active in a repeat.

SMILES	Sa RN4220 lethal	ugtP null kill	BJeLR lethal	PrPC surface inh
COc1ccc2oc(=O)c(C(C)=NNc3ccccc3)cc2c1	5	-3	nt	nt
Cc1ccc(C=NNC(=O)CCn2nc(C)cc2C)c(C)c1	1	3	nt	nt
Cc1cc(C)nc(NN=Cc2ccc(N3CCOCC3)cc2)n1	-2	1	nt	nt
CS(=O)(=O)c1ccc([C@@H](O)[C@@H](CF)NC(=O)C(Cl)Cl)cc1	nt	nt	nt	1
CC(=O)c1c(O)cc(O)c(C(C)=O)c1O	86*	89*	6	nt
CN(C)CC/C=C1/c2ccccc2Sc2ccc(Cl)cc21	-2	-4	-4	-8
CCOC(=O)N1CCN(C(=O)C[C@H]2C[C@@]3(C(=O)OC)C(=C[C@H](COCc4ccccc4)O[C@@H]3C)N(Cc3ccc(Cl)cc3Cl)C2=O)CC1	nt	nt	nt	-12
CCCOc1c(Br)cc(C=NO)cc1OC	-5	86*	nt	nt
CC(=NOCC(=O)Nc1ccc(Br)cc1)c1cccs1	-7	11	nt	nt
CC(=NNC(=O)CCc1ccc(S(=O)(=O)N2CCOCC2)cc1)c1ccc(Br)cc1	-1	5	nt	nt
CCSc1ncc(C=NNc2ccc([N+](=O)[O-])cc2)n1C	-1	3	nt	nt
C[C@H]1COc2cc(N3CCSCC3)ccc2S(=O)(=O)N1C	nt	nt	nt	6
Clc1ccc2[nH]c3c(c2c1)CCc1cn[nH]c1-3	98*	79	-1	5
Cc1ccc2nc(-c3cccc(NS(C)(=O)=O)c3)cc(-c3ccccc3)c2c1	-4	94*	-1	-4
O=C(CCN1C(=O)c2cccc3cccc(c23)C1=O)N1CCOCC1	4	2	7	-47
O=C(NC(NC(=S)Nc1cccc(C(=O)O)c1)C(Cl)(Cl)Cl)OCc1ccccc1 (configuration not stated)	3	9	19	1
CCOc1ccccc1C=NNC(=O)c1ccc(Cn2cc([N+](=O)[O-])cn2)o1	0	3	nt	nt
COc1cc(C=NNC(=O)c2cc(-c3ccc4c(c3)OCO4)n[nH]2)ccc1O	9	23	nt	nt
CCOC(=O)C1C2COc3cc(OC)ccc3C2N2C(=O)N(c3cccc(F)c3)C(=O)[C@]12C (some centres not stated)	10	16	nt	nt
O=C1C=CC2(O[C@H](c3ccccc3)[C@@H](c3ccccc3)O2)[C@H](Sc2ccccc2O)C1	nt	nt	nt	89*
Nc1nc(F)nc2c1ncn2[C@@H]1O[C@H](CO)[C@@H](O)[C@@H]1O	nt	nt	11	2
CCCCOc1ccc(Br)cc1/C(C)=N/NC1=NCCN1	nt	nt	52*	17
Cc1ccc(C(=O)NC(=S)Nc2ccc(N3CCN(C(=O)c4ccco4)CC3)cc2)cc1	5	91*	-5	3
COc1ccc2nc(N3C(=O)/C(=C/c4ccccc4)NC3=S)sc2c1	0	92*	5	6
Cc1onc(-c2ccccc2Cl)c1C(=O)NC1C(=O)N2C1SC(C)(C)C2C(=O)O (configuration not stated)	99*	100*	nt	nt
SMILES	Sa RN4220 lethal	ugtP null kill	BJeLR lethal	PrPC surface inh
Cc1nc(-c2cccc(NS(=O)(=O)c3ccccc3)c2)cs1	6	25	-1	-5
CCOC(=O)C1C2COc3ccccc3C2N2C(=O)N(c3ccc(C(F)(F)F)cc3)C(=O)[C@]12C (some centres not stated)	101*!	100*!	nt	nt
COc1ccc(Cl)cc1NC(=O)c1[nH]nc(OC)c1[N+](=O)[O-]	14	-4	6	-6
COc1cc(C(=O)NCCSc2ccc(Cl)cc2)cc(OC)c1OC	1	-5	-2	0
Cc1ccc(-c2cc3ccccc3nc2N2CCOCC2)cc1	-3	91*	5	-2
CCN1/C(=C/C(C)=C/c2sc3ccccc3[n+]2CC)Sc2ccccc21	100*	99*	63*	13
COc1ccc(-c2c[n+](CC(=O)OC3CC(C)CCC3C(C)C)c3n2CCC3)cc1 (configuration not stated)	100*	100*	19	22
CC(=O)n1cc(N(C(=O)CCl)c2ccc(C)cc2)c2ccccc21	17	27	84*	-5
O=C(NCc1ccccc1F)C1C2C=CC3(CN(Cc4ccccc4)C(=O)C13)O2 (configuration not stated)	nt	nt	nt	-8
COc1ccccc1Cc1c(-c2ccc(OC)c(OC)c2)nc2c(C)cc(Br)cn12	nt	nt	nt	3
CCNC(=S)NNC(=O)c1cc(-c2ccc(OC)cc2)nc2ccccc12	5	1	50	-7
O=[N+]([O-])c1c(Nc2ccccn2)cc(Cl)c2nonc12	59	71	112*	-8
Cc1ccc(S(=O)(=O)N2[C@@H](c3ccc(C(C)(C)C)cc3)C(C(=O)O)=CC[C@H]2c2ccc(Cl)cc2)cc1	99*	80	nt	-3
O=C(CON=Cc1ccccc1Cl)N1CCCc2ccccc21	8	5	nt	nt
Cc1cccc(NC(=O)c2ccc(C(=O)c3ccccc3)cc2)n1	2	6	5	4
CCC(C)C1CN(C(C)CN2CCCC2CN2C(N)=NCC2CC(C)C)C(=N)N1CCc1ccc(Cl)c(Cl)c1 (configuration not stated)	101*	99*	nt	nt
O=C(COc1ccc(Cl)cc1)NN=Cc1cccc2cccnc12	3	5	nt	nt
CC(=NNC(=S)NCCc1ccccc1)c1ccc(Cl)cc1Cl	1	90*	nt	nt
O=C(NC(=S)Nc1ccc(S(=O)(=O)N2CCCCC2)cc1)c1ccccc1	7	86*	-2	3
C(=NNc1nc(-c2ccccc2)cs1)c1ccncc1	5	1	nt	nt
COc1ccc(C(=O)NNC(=S)NC(=O)c2ccc(F)cc2)cc1Br	81	85*	0	8
Cn1c(CSc2ncccn2)nnc1SCC(=O)N1CCCCC1	2	3	-19	19
CN(CCO)c1cc(Sc2nc3ccccc3s2)c2nonc2c1[N+](=O)[O-]	57	88*	40	12
Oc1cccc(-c2nc3ccc4ccccc4c3c3c2CCC3)c1	61	100*	1	10
Cc1c(NC(=S)NN=Cc2cccc(O)c2)c(=O)n(-c2ccccc2)n1C	0	-7	nt	nt
SMILES	Sa RN4220 lethal	ugtP null kill	BJeLR lethal	PrPC surface inh
O=C(NCc1cc(C(F)(F)F)ccc1Cl)c1cccc2c1C(=O)c1ccc(N3CCC(N4CCCCC4)CC3)cc1S2(=O)=O	nt	nt	nt	46*
CC(=O)Nc1ccc(NC(=S)NC(=O)/C=C/c2ccco2)cc1	4	86*	-17	-20
CCOC(=O)C1CCCN(c2c(C(=O)c3ccccc3)cnc3ccccc23)C1 (configuration not stated)	2	69	nt	2
CC1(C)C(=S)N(Cc2ccccc2)c2ccccc21	-4	86*	9	2
Cc1onc(-c2c(Cl)cccc2Cl)c1C(=O)NC1C(=O)N2C1SC(C)(C)C2C(=O)O (configuration not stated)	101*	100*	-3	8
Cc1ccc(C)c(N(CC(=O)NN=Cc2ccc(-c3ccc([N+](=O)[O-])cc3)o2)S(=O)(=O)c2ccccc2)c1	-7	-17	nt	nt
CCOC(=O)c1sc2ncn(N=Cc3cccnc3)c(=O)c2c1C	-12	-2	nt	nt
CCOc1ccc(/C=C2\SC(=S)N(NS(=O)(=O)c3ccc(C)cc3)C2=O)cc1OC	86*	85	-4	1
Cc1cc(-c2n[nH]c(=S)n2N=Cc2ccc(C)o2)n[nH]1	-3	-1	nt	nt
O=C(O)c1ccc2c(=O)n(-c3ccccc3F)c(=S)[nH]c2c1	8	4	2	2
